Each structure is given as a SMILES string. About 14,000 (4.5%) of roughly 310,000 compounds showed an effect of 50% or more. Effects have a minus sign here. For the sample, strong results were picked, then their nearest neighbours and some compounds at random.
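Note: peak tail current of the secondary pulse compared with the same well before compound.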

The target in this assay is human ether-à-go-go-related gene (hERG) potassium channel (human, UniProt Q12809). In words: primary screen, population patch clamp on CHO cells stably expressing hERG; higher = less effect of the substance.
Sequence of human ether-à-go-go-related gene (hERG) potassium channel (Q12809 whole entry, looked up): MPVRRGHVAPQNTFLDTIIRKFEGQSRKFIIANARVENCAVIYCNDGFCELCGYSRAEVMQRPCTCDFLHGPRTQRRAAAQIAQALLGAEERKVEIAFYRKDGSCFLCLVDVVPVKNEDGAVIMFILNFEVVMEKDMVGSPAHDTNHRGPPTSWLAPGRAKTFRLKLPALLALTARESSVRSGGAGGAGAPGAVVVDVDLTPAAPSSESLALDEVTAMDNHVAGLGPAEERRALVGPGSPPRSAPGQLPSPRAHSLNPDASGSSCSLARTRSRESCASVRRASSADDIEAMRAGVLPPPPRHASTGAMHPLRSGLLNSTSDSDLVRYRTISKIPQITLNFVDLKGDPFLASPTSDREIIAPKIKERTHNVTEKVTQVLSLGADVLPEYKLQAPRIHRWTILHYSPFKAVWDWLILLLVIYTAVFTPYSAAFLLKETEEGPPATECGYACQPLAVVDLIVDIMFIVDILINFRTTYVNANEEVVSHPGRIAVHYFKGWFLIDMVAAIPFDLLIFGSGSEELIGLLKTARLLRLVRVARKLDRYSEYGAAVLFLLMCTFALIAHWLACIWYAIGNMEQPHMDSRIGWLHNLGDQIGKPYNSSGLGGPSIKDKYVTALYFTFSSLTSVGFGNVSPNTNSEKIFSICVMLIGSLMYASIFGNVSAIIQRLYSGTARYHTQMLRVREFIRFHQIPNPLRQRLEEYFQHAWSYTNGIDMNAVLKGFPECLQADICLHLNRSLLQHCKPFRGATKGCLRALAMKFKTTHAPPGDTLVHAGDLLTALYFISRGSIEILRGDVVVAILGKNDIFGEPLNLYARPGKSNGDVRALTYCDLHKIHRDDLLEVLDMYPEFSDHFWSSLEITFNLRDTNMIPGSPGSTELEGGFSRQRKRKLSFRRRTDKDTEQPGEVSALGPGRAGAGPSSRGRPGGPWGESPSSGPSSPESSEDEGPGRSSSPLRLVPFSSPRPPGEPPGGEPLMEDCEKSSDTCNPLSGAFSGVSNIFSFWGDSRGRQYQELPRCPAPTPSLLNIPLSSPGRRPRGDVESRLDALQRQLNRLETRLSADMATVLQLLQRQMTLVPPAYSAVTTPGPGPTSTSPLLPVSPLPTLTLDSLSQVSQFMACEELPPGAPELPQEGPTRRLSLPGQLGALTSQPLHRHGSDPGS
`CCOC(=O)c1c(-c2ccccc2)csc1NC(=S)NC`: the “hERG current change (%, negative = inhibition) at 10uM” value is reported as -3.27%.

As for `CCN(CC(=O)NCCc1ccc(S(N)(=O)=O)cc1)Cc1nc2cc(OC)c(OC)cc2c(=O)[nH]1`, the “hERG current change (%, negative = inhibition) at 10uM” value is 0.804%.

Turning to `O=S(=O)(NCCc1cn2ccccc2n1)c1ccc(-c2ccccc2)cc1`, the “hERG current change (%, negative = inhibition) at 10uM” value is on record as -62%.

As for `COc1ccc(C(=O)Nc2nc(N)n(-c3ccccc3)n2)cc1`, the “hERG current change (%, negative = inhibition) at 10uM” value amounted to -11.4%.

Take `Cc1nccn1CCOc1ccc(Cl)cc1.O=C(O)C(=O)O`: the “hERG current change (%, negative = inhibition) at 10uM” value amounted to -38.4%.

Take `COc1ccc(CNC(=O)C(=O)NC2CCC(C)CC2)cc1` (stereo not drawn): the “hERG current change (%, negative = inhibition) at 10uM” value was 19.4%.

As to `Cc1nn(C)c2c(=O)c(=O)c2n(C)[nH]1`, the “hERG current change (%, negative = inhibition) at 10uM” value is reported as 18%.

`COC(=O)c1ccc(NC(=S)NCCc2cccc(C)c2)cc1`: the “hERG current change (%, negative = inhibition) at 10uM” value stood at -2.3%.

`COCCn1c(CN2CCN(c3ccccc3)CC2)nc2c1c(=O)n(C)c(=O)n2C`: the “hERG current change (%, negative = inhibition) at 10uM” value is recorded as -13.8%.

With `Cc1[nH]c2ccccc2c1/C=N/NC(=O)CNC(=O)c1ccccc1`, the “hERG current change (%, negative = inhibition) at 10uM” value is -9.38%.

Turning to `CC(=O)Nc1ccc(C(=O)CS(=O)(=O)c2ccc(C)cc2)cc1`, the “hERG current change (%, negative = inhibition) at 10uM” value is -11.5%.

Regarding `CCn1cc(C(=O)NC2CCCCC2)c(=O)c2ccc(C)nc21`, the “hERG current change (%, negative = inhibition) at 10uM” value is recorded as 8.6%.

Take `Clc1ccc(OCCCc2nc(-c3ccncc3)no2)c(Cl)c1`: the “hERG current change (%, negative = inhibition) at 10uM” value amounted to -0.0206%.

Consider `COc1cc(C(=O)NNC(=O)CSc2nnc3ccccn23)cc(OC)c1OC`, for which the “hERG current change (%, negative = inhibition) at 10uM” value was found to be 15.4%.

With `CCCN1C2CCCC1CC(NC(=O)c1cccc([N+](=O)[O-])c1)C2` (stereo not drawn), the “hERG current change (%, negative = inhibition) at 10uM” value was -36.8%.

For the molecule `O=C(c1cc(=O)c2cc(Cl)ccc2o1)N1CCN(Cc2ccccc2)CC1`, the “hERG current change (%, negative = inhibition) at 10uM” value is given as -70.8%.

As to `O=C(c1ccc2c(c1)N(Cc1ccc(F)cc1)CCS2)N1CCOCC1`, the “hERG current change (%, negative = inhibition) at 10uM” value was -23.3%.

Take `CC1(OC(=O)CCc2ccccc2)C(=O)C=C2C=C(c3ccc(C#N)cc3)N(c3ccccc3)C=C2C1=O` (stereo not drawn): the “hERG current change (%, negative = inhibition) at 10uM” value came to 14.3%.

Take `O=C(CN1CCN(Cc2ccccc2)CC1)NC(c1ccccc1)c1ccccc1.O=C(O)C(=O)O`: the “hERG current change (%, negative = inhibition) at 10uM” value was -59.8%.

In the case of `CC(C)COC(=O)C(C#N)c1nc2ccccc2nc1N1CCN(Cc2ccccc2)CC1` (stereo not drawn), the “hERG current change (%, negative = inhibition) at 10uM” value is given as -12%.

Regarding `O=C(O)CSCC(=O)N1CCCN(c2nc3ccc(Cl)cc3s2)CC1`, the “hERG current change (%, negative = inhibition) at 10uM” value amounted to 5.89%.

With `Cc1ccc(C)c(NS(=O)(=O)c2cc(C(=O)NCC3CCCO3)ccc2C)c1` (stereo not drawn), the “hERG current change (%, negative = inhibition) at 10uM” value is given as -47.7%.

In the case of `COc1cc(C(=O)NCCC2=CCCCC2)ccc1OC1CCN(C(C)=O)CC1`, the “hERG current change (%, negative = inhibition) at 10uM” value is reported as 2.98%.

With `CC(C)(C)c1nnc(NS(=O)(=O)c2ccc([N+](=O)[O-])cc2)s1`, the “hERG current change (%, negative = inhibition) at 10uM” value stood at 28.3%.

As for `Br.Cc1nc(-c2ccc(C(=O)O)cc2)cs1`, the “hERG current change (%, negative = inhibition) at 10uM” value is listed as 7.39%.

For the molecule `O=c1cc(CCl)nc2sc3ccccc3n12`, the “hERG current change (%, negative = inhibition) at 10uM” value was 8.04%.

As for `C=CCN1CCN(C(=O)c2cc3c(s2)CCCC3)CC1`, the “hERG current change (%, negative = inhibition) at 10uM” value is listed as -19.3%.

On to `COc1ccccc1NC(=O)C(=O)N(c1cccnc1)C(C(=O)NC(C)(C)C)c1ccccc1` (stereo not drawn), for which the “hERG current change (%, negative = inhibition) at 10uM” value is listed as 18.7%.

`O=C(Cn1cncn1)N/N=C/c1cccc(Cl)c1`: the “hERG current change (%, negative = inhibition) at 10uM” value came to 16.3%.

On to `C#CCOCCOCCOCCNc1nc(N2CCN(C(=O)CCCCCCCCCCNC(=O)[C@H](CCC(=O)O)n3cc(CCCCCN)nn3)CC2)nc(N2CCN(C(=O)CCCCCCCCCCNC(=O)[C@@H]([C@H](C)O)n3cc(C)nn3)CC2)n1`, for which the “hERG current change (%, negative = inhibition) at 10uM” value was 20.1%.

For `CSc1ccccc1NC(=O)COc1ccc(Cl)cc1Cl`, the “hERG current change (%, negative = inhibition) at 10uM” value was -0.82%.

As for `CC1CCN(C(=O)CN(C2CCCCC2)S(C)(=O)=O)CC1`, the “hERG current change (%, negative = inhibition) at 10uM” value was 1.15%.

For `CC(=O)Nc1ccc(S(=O)(=O)N2CCC(c3nc4ccccc4[nH]3)CC2)cc1`, the “hERG current change (%, negative = inhibition) at 10uM” value was found to be -18.4%.

Take `CCN(CC)S(=O)(=O)c1ccc(Oc2ccccc2)cc1`: the “hERG current change (%, negative = inhibition) at 10uM” value was -20.7%.

In the case of `Cc1ccc2oc(C(=O)N3CCC(N4CCSCC4)CC3)c(C)c2c1`, the “hERG current change (%, negative = inhibition) at 10uM” value is reported as -30.6%.

With `CC(C)N1CCN(Cc2cccn2-c2ccccn2)CC1CCO` (stereo not drawn), the “hERG current change (%, negative = inhibition) at 10uM” value is -31.2%.

On to `Cc1ccccc1OC1C(=O)N(CC2CCCO2)C1c1ccc2c(c1)OCO2` (stereo not drawn), for which the “hERG current change (%, negative = inhibition) at 10uM” value is reported as -55.8%.

Regarding `Cc1ccc(Nc2nc(N)nc(CN3CCC(C)CC3)n2)c(C)c1`, the “hERG current change (%, negative = inhibition) at 10uM” value is listed as -57.8%.

As for `CCC(=O)Nc1ccccc1C(=O)OCC(=O)c1ccccc1`, the “hERG current change (%, negative = inhibition) at 10uM” value was -28.1%.

For the molecule `COc1ccc(C)cc1Nc1n[n+](C)c(-c2c3ccccc3cc3ccccc23)s1.[Cl-]`, the “hERG current change (%, negative = inhibition) at 10uM” value is 13.3%.

Regarding `Cc1ccn2cc(CCNS(=O)(=O)c3ccc([N+](=O)[O-])cc3)nc2c1`, the “hERG current change (%, negative = inhibition) at 10uM” value was -69.7%.

Consider `O=S(=O)(c1cccc(C(F)(F)F)c1)N1CCN(C(=S)NCc2ccco2)CC1`, for which the “hERG current change (%, negative = inhibition) at 10uM” value turned out to be -5.8%.

Take `CCCSC1=C(C#N)C(c2ccc(O)c(OC)c2)CC(=O)N1` (stereo not drawn): the “hERG current change (%, negative = inhibition) at 10uM” value is -45.1%.

Take `C=CCn1c(NCc2ccc(OC)cc2)nc2ccccc21`: the “hERG current change (%, negative = inhibition) at 10uM” value was -17.2%.

In the case of `N#Cc1ccc(-c2csc(-c3ccno3)n2)cc1`, the “hERG current change (%, negative = inhibition) at 10uM” value is -14.6%.

As to `COc1ccc([C@H]2CC(=O)C=C(c3cccc4c3Oc3ccccc3S4)C2)cc1`, the “hERG current change (%, negative = inhibition) at 10uM” value was determined as -28.4%.

For the molecule `O=C(N/N=C/c1ccco1)c1cc(-c2cccs2)[nH]n1`, the “hERG current change (%, negative = inhibition) at 10uM” value was found to be 1.93%.

Regarding `O=Cc1ccc(OCCCOc2cccc3cccnc23)cc1`, the “hERG current change (%, negative = inhibition) at 10uM” value was -54.3%.

As to `CCc1ccccc1NC(=O)CN1CCN(C(=O)CN2C(=O)NC3(CCCC3)C2=O)CC1`, the “hERG current change (%, negative = inhibition) at 10uM” value was 7.54%.

Consider `O=C(/C=C/c1cccc([N+](=O)[O-])c1)NCCSCc1cccc(Cl)c1`, for which the “hERG current change (%, negative = inhibition) at 10uM” value is listed as -18.9%.

Take `CN(C)CCN(Cc1ccco1)S(=O)(=O)c1ccc(-c2ccc(=O)[nH]n2)s1`: the “hERG current change (%, negative = inhibition) at 10uM” value is given as -64.4%.

Consider `Cc1ccnc(NC(=O)CCC(=O)N(CC(=O)NC(C)(C)C)C2CCCC2)c1`, for which the “hERG current change (%, negative = inhibition) at 10uM” value is recorded as 1%.

In the case of `CCOC(=O)c1ccc(-n2ccnc2)c(NC(=O)c2ccc(Cl)cc2)c1`, the “hERG current change (%, negative = inhibition) at 10uM” value is -66.2%.

As for `COc1ccccc1-c1csc(NC(=O)c2cc(-c3cccs3)nc3ccccc23)n1`, the “hERG current change (%, negative = inhibition) at 10uM” value was determined as 8.88%.

Regarding `COc1ccc2[nH]c(C)c(CCN3C(=O)OC(C)(C)C3(C)O)c2c1` (stereo not drawn), the “hERG current change (%, negative = inhibition) at 10uM” value came to 9.02%.

For `COc1cccc(NC(=O)CN2CCN(S(=O)(=O)c3ccc(F)cc3)CC2)c1`, the “hERG current change (%, negative = inhibition) at 10uM” value is -23.1%.

Regarding `O=C(c1cc(-c2ccc(Cl)cc2Cl)on1)N1CCOCC1`, the “hERG current change (%, negative = inhibition) at 10uM” value is recorded as -9.72%.

The values above are taken from paper PMC4336329 (PLoS ONE, 2015).
